In PubChem BioAssay (NCATS):
Inconclusive results are not listed. A call without a number means that no potency is given here. The source holds several records for some structures; these can differ, active in one and inactive in another. The source made the active and inactive calls. Calls come from the whole dose curve; as a rule, active = well fitted inhibition curve with a large enough effect; inconclusive = small, poorly fitted or top-dose-only effect; inactive = flat fitted curve, though single readings scatter.

The compounds below were run against Glutathione peroxidase 1 (Homo sapiens) (UniProt P07203) (assay: Primary qHTS Assay for Inhibitors of Recombinant Selenoprotein Glutathione Peroxidase 1 (GPX1) (AID 1845191; note: nearly all actives have a fitted effect of over 65% in size)). Conditions: recombinant GPX1, GR-coupled NADPH fluorescence, 15 min; series mostly up to 48.8 µM; activity, negative = inhibition: at the top concentration.
Excerpt: Assay Provider: Elias S.J. Arner MD PhD.
Department of Medical Biochemistry and Biophysics
Karolinska Institutet, Solna, Stockholm, Sweden
Selenoprotein glutathione peroxidases (GPX), like the ubiquitously expressed GPX1 and the ferroptosis modulator GPX4, enact their antioxidant activities by reducing hydroperoxides using glutathione. […] GPX1 and GPX4 inhibitors have thus shown promise as anti-cancer agents. Existing inhibitors are often promiscuous, or modulate GPX activity only indirectly, so novel direct inhibitors identified through screening against GPX1 and GPX4 could be valuable. Here, we developed optimized glutathione reductase (GR)-coupled GPX assays for the biochemical high-throughput screen (HTS) of almost 12,000 compounds with known mechanisms of action. Initial hits were triaged using a GR counter-screen, assessed for isoform specificity using a separate GPX2 assay, and were assessed for general selenocysteine-targeting activity using a thioredoxin reductase (TXNRD1) assay. With this suite of assays, we identified novel GPX1/GPX2- and GPX4-specific inhibitors and can here present a validated pipeline for future discovery research for selenoprotein-targeting agents.
SEQUENCE No. (e.g., 1, 2, 3, etc.); […] (e.g., Cells, Incubation, Reagent, etc.); VALUE; DESCRIPTION.
1; Reagent 1; 3 uL; GPx1 enzyme or no enzyme control in 1536-well, black, solid Greiner assay plate.
2; Compound; 25 nL; Kalypsis pin tool (Wako USA) equipped with a 1536-well pin head.
3; Incubation; 30 min; room temperature.
4; Reagent 2; 1 uL; 10 nM GPX1, 1 mM GSH, 0.5 mM CHP, 0.5 mM NADPH, 100 nM GR, 0.01% BSA substrate
5; Detection; Fluorescence; ViewLux microplate reader, excitation 340 nm and emission 450 nm.
6; Incubation; 15 min; room temperature.
7; Detection; Fluorescence; ViewLux microplate reader, excitation 340 nm and emission 450 nm.
NOTES (numbers refer to Sequence numbers above)
1. 3 uL of 16.66 nM GPX1 and 0.016% BSA in assay buffer (50 mM Tris-HCl, 2 mM EDTA (pH 7.5), 150 mM NaCl) was added to columns 3-48 of 1536-well assay plates using a BioRAPTR Flying Reagent Dispenser (Let's Go Robotics (LGR), Carlsbad, CA). A no-enzyme control (0.01% BSA in TES assay buffer) was added to columns 1-2.
2. 25 nL of test compounds and DMSO controls were added to each well with a pin tool (Kalypsys).
3. The assay plates were incubated for 30 minutes at room temperature.
4. 1 uL of master mix (500 nM glutathione reductase (GR), 5 mM reduced glutathione (GSH), 2.5 mM NADPH in assay buffer) was added. 1 uL of cumene hydroperoxide (CHP) ([2.5 mM] in 50% EtOH) was then added within 5 minutes to initiate the reaction. Final concentrations were: 10 nM GPX1, 1 mM GSH, 0.5 mM CHP, 0.5 mM NADPH, 100 nM GR, 0.01% BSA.
5. Initial fluorescence readout (t=0) at 340/450 nm was measured using a ViewLux multimodal detector (PerkinElmer, Waltham, MA).
7. Endpoint fluorescence readout (t=15) at 340/450 nm was measured 15 min after room temperature incubation.
Potency is the fitted concentration of half-maximal effect.

Sequence of Glutathione peroxidase 1 (Homo sapiens) (P07203 whole entry, looked up): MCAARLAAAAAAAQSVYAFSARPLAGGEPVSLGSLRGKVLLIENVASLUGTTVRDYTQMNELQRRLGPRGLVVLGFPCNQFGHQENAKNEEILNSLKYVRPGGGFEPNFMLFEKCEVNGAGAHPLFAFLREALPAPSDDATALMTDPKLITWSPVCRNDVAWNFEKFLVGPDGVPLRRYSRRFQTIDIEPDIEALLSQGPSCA

Structure (SMILES) | activity, negative = inhibition | Potency | outcome
CN1CCC[C@@H]1c1cccnc1 | 3.08% (inactive) | – | –
C[C@]12CC[C@@H]3c4ccc(O)cc4CC[C@H]3[C@@H]1C[C@@H](O)[C@@H]2O | – | inactive | –
CC1(C)O[C@@H]2[C@@H](CO[C@@]3(COS(N)(=O)=O)OC(C)(C)O[C@@H]23)O1 | -13.6% (inactive) | – | –
CC1(C)O[C@@H]2C[C@H]3[C@@H]4C[C@H](F)C5=CC(=O)C=C[C@]5(C)[C@H]4[C@@H](O)C[C@]3(C)[C@]2(C(=O)CO)O1 | – | inactive | –
NC(=NCCCCCCN=C(N)/N=C(\N)Nc1ccc(Cl)cc1)/N=C(\N)Nc1ccc(Cl)cc1 | – | inactive | –
CCn1cc(C(=O)O)c(=O)c2cnc(N3CCCC3)nc21 | -13.1% [at 9.52 µM] (inactive) | – | –
C[C@]12CCC(=O)C=C1CC[C@H]1[C@@H]3CC[C@](O)(C(=O)CO)[C@@]3(C)C[C@H](O)[C@@]12F | -13.4% (inactive) | – | –
COc1ccc(C2C(=O)c3ccccc3C2=O)cc1 | -12.5% (inactive) | – | –
CC(=O)O[C@]1(C(C)=O)CC[C@H]2[C@@H]3C[C@H](C)C4=CC(=O)CC[C@]4(C)[C@H]3CC[C@@]21C | – | inactive | –
C[C@@H]1C(=O)NC2=Nc3cccc(Cl)c3CN21 | -22.3% (inactive) | – | –
CCOC(=O)c1cccc(N)c1 | 1.64% (inactive) | – | –
N[C@H](CO)C(=O)O | – | inactive | –
CC1=C(C(=O)OC(C)C)C(c2cccc([N+](=O)[O-])c2)C(C(=O)OC2CN(C(c3ccccc3)c3ccccc3)C2)=C(N)N1 (stereo not given) | – | – | inactive
CC(C)C[C@H]1C(=O)N2CCC[C@H]2[C@]2(O)O[C@](NC(=O)[C@@H]3C=C4c5cccc6[nH]c(Br)c(c56)C[C@H]4N(C)C3)(C(C)C)C(=O)N12 | – | inactive | –
CC(=O)OCC(=O)[C@@]1(O)CC[C@H]2[C@@H]3CCC4=CC(=O)C=C[C@]4(C)[C@H]3[C@@H](O)C[C@@]21C | – | inactive | –
COc1cc(/C=C/C(=O)O[C@H]2CC[C@]34C[C@]35CC[C@]3(C)[C@@H]([C@H](C)CCC=C(C)C)CC[C@@]3(C)[C@@H]5CC[C@H]4C2(C)C)ccc1O | -24.1% (inactive) | – | –
COCc1c(C(C)C)nc(C(C)C)c(/C=C/[C@@H](O)C[C@@H](O)CC(=O)O)c1-c1ccc(F)cc1 | -9.64% (inactive) | – | –
CCN(CCCc1ccccc1)CCCc1ccccc1 | -9.26% (inactive) | – | –
CN1C2CCC1CC(OC(=O)c1c[nH]c3ccccc13)C2 (stereo not given) | – | – | inactive
CC(=O)N(O)CCCCCNC(=O)CCC(=O)N(O)CCCCCNC(=O)CCC(=O)N(O)CCCCCN | – | inactive | –

Structure (SMILES) | activity, negative = inhibition | Potency | outcome
Cc1cc2c(cc1CC(=O)c1sccc1S(=O)(=O)Nc1onc(C)c1Cl)OCO2 | – | 18 µM (active) and inactive | –
COc1cc2c(cc1OC)C(=O)C(CC1CCN(Cc3ccccc3)CC1)C2 (stereo not given) | -18.4% (inactive) | – | –
CCCCC(=O)O[C@]1(C(=O)CO)CC[C@H]2[C@@H]3CCC4=CC(=O)CC[C@]4(C)[C@H]3[C@@H](O)C[C@@]21C | – | – | inactive
CO/N=C1\CN(c2nc3c(cc2F)c(=O)c(C(=O)O)cn3C2CC2)CC1CN (stereo not given) | -29.1% (inactive) | – | –
COC(=O)C1=C(C)NC(C)=C(C(=O)O[C@@H]2CCCN(Cc3ccccc3)C2)[C@@H]1c1cccc([N+](=O)[O-])c1 | -22.8% (inactive) | – | –
CCCCS(=O)(=O)N[C@@H](Cc1ccc(OCCCCC2CCNCC2)cc1)C(=O)O | – | inactive | –
Cc1ccnc(NS(=O)(=O)c2ccc(N)cc2)n1 | – | – | inactive
COc1ccc(OC)c(C(O)CNC(=O)CN)c1 (stereo not given) | -7.72% (inactive) | – | –
CC(C)NC[C@@H](O)COc1cccc2ccccc12 | – | – | inactive
COc1cc2c(cc1O)CC[C@@H]1[C@@H]2CC[C@]2(C)[C@@H](O)CC[C@@H]12 | – | inactive | –
CC(=O)Oc1ccc2c(c1)CC[C@@H]1[C@@H]2CC[C@]2(C)[C@@H](O)CC[C@@H]12 | – | – | inactive
CCCN1CCCC[C@H]1C(=O)Nc1c(C)cccc1C | -16.1% (inactive) | – | –
CC(=O)OCC(=O)NCCCOc1cccc(CN2CCCCC2)c1 | -11.9% (inactive) | – | –
C[C@]12C=CC(=O)C=C1CC[C@@H]1[C@@H]2[C@@H](O)C[C@@]2(C)[C@H]1CC[C@]2(O)C(=O)CO | – | inactive | –
CN(C)CCCOc1nn(Cc2ccccc2)c2ccccc12 | – | inactive | –
CN1CCCC(CC2c3ccccc3Sc3ccccc32)C1 (stereo not given) | – | – | inactive
CCCSS/C(CCO)=C(\C)N(C=O)Cc1cnc(C)nc1N | -14% (inactive) | – | –
CC[N+](CC)(CCNC(=O)C(=O)NCC[N+](CC)(CC)Cc1ccccc1Cl)Cc1ccccc1Cl | -14.2% (inactive) | – | –
CC(C)=CCC1C(=O)N(c2ccccc2)N(c2ccccc2)C1=O | – | – | inactive
CC(=O)O[C@H]1C[C@@H]2CC[C@@H]3[C@H](CC[C@@]4(C)[C@H]3C[C@H]([N+]3(C)CCCCC3)[C@@H]4OC(C)=O)[C@@]2(C)C[C@@H]1[N+]1(C)CCCCC1 | -21.7% (inactive) | – | –
